# Data from PubChem BioAssay (Tox21).
# Several values for one entry are separate records, joined by “and”; a condition that tells them apart may be missing. Equal entries are not always repeated. Results filed as inconclusive are left out. Entries that show only a call come without a potency. The source holds several records for some structures; these can differ, active in one and inactive in another. Activity calls are given as the source filed them. Unless noted, calls follow the shape of the full dose curve.
# Columns and labels:
# [1] = Nuclear factor erythroid 2-related factor 2/antioxidant responsive element (Nrf2/ARE) small molecule agonists: qHTS cell viability counter screen in human keratinocytes (AID 1919968; active = well fitted curve in the direction sought with a large enough effect in the repeat runs; an effect the other way counts as inactive or inconclusive; also: nearly all actives have a fitted effect of over 55% in size; also: potency is read from the fitted curve at half-maximal effect)
# In short: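 Viability counter-screen: KeratinoSens reporter cells, DMSO-delivered compounds, 23 h at 37 C, CellTiter-Fluor fluorescence.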
# [2] = target: Gonadotropin-releasing hormone receptor (Homo sapiens) (UniProt P30968); assay: Human gonadotropin-releasing hormone receptor (GnRHR) small molecule agonists, calcium flux assay in GnRHR-HEK293 cells (AID 1920063); also: nearly all actives have a fitted effect of over 35% in size
# In short: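 Tox21-format agonist screen using human GnRHR-expressing HEK293 cells and a fluorescent calcium dye; kinetic 3-min fluorescence reading after compound addition, 15-point concentration series run in triplicate.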
# [3] = target: KiSS-1 receptor (Homo sapiens) (UniProt Q969F8); assay: Human kisspeptin (KISS1R) small molecule agonists, calcium flux assay in KISS1R-HEK293 cells (AID 1920064; active = well fitted curve in the direction sought with a large enough effect in the repeat runs; an effect the other way counts as inactive or inconclusive)
# In short: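 Intracellular calcium mobilization in KISS1R-HEK293 cells was recorded by fluorescence (Ex/Em 480/540) for 3 min following compound addition to cells pre-loaded 1 h with calcium dye.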
# [4] = G protein-coupled receptor (GPCR) small molecule agonists, calcium flux assay: HEK293 wild type cell line counter screen (AID 1920065)
# In short: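 In this agonist-mode screen, ATP is the positive control and DMSO the vehicle. Cells grow 18 h before a 1 h dye incubation at 37 C; signal is taken at Ex/Em 480/540 over 3 min.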
# [5] = p53 small molecule agonists, cell-based qHTS assay with human liver microsomes (AID 1963577)
# In short: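 Compounds act here after metabolic activation: human liver microsomes and NADPH, both at 0.5 mg/mL final, were co-added to p53RE-bla cells. Incubation ran 16 h at 37 C, followed by LiveBLAzer detection.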
# [6] = p53 small molecule agonists, cell-based qHTS assay with rat liver microsomes (AID 1963578)
# In short: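 Read-out is beta-lactamase reporter fluorescence (LiveBLAzer, 2 h, room temperature, dark) in p53RE-bla cells treated 16 h at 37 C with compound, rat liver microsomes and NADPH, both 0.5 mg/mL final.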
# [7] = p53 small molecule agonists, cell-based qHTS assay with human liver microsomes: qHTS cell viability counter screen (AID 1963579); also: nearly all actives have a fitted effect of over 45% in size; also: potency is read from the fitted curve at half-maximal effect
# In short: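 Cells carrying the p53 response-element beta-lactamase reporter are treated for 16 h at 37 C with test compounds in the presence of human liver microsomes and NADPH (both 0.5 mg/mL final); ATP-based CellTiter-Glo luminescence then reports viability.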
# [8] = p53 small molecule agonists, cell-based qHTS assay: qHTS cell viability counter screen (AID 1963581); also: nearly all actives have a fitted effect of over 45% in size
# In short: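 Compounds are pinned onto HCT-116 p53RE-bla cells and left 16 h at 37 C. Following the reporter FRET read, ATP is quantified by CellTiter-Glo luminescence after 30 min at room temperature.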
# [9] = p53 small molecule agonists, cell-based qHTS assay (AID 1963582; active = well fitted activation curve with a large enough effect in the signal ratio in the repeat runs, not every such curve was filed as active; the % refers to the signal ratio; also: potency is read from the fitted curve at half-maximal effect)
# In short: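 Agonist activity was scored from beta-lactamase FRET fluorescence in p53RE-bla cells treated 16 h at 37 C with compounds in DMSO, substrate incubation being 2 h at room temperature.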
# [10] = target: 5-hydroxytryptamine receptor 2A (Homo sapiens) (UniProt P28223); assay: 5-hydroxytryptamine receptor 2A (HTR2A) small molecule antagonists, cell-based qHTS assay (AID 1963586); also: nearly all actives have a fitted effect of over 45% in size
# In short: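 Antagonist-mode intracellular calcium assay: DOI (4 nM) added after 5 min compound pre-incubation at room temperature to dye-loaded HTR2A-CHO cells. Fluorescence followed for 3 min, sampled every second.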
# [11] = target: 5-hydroxytryptamine receptor 2A (Homo sapiens) (UniProt P28223); assay: 5-hydroxytryptamine receptor 2A (HTR2A) small molecule agonists, cell-based qHTS assay (AID 1963587); also: nearly all actives have a fitted effect of over 30% in size
# In short: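 HTR2A-CHO cells, plated 18 h at 37 C/5% CO2, dye-loaded 1 h at 37 C; compounds in DMSO added by pin tool (agonist mode). Intracellular calcium flux read as kinetic fluorescence on FDSS over 2 min at 1 s intervals.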
# [12] = target: Muscarinic acetylcholine receptor M1 (Homo sapiens) (UniProt P11229); assay: Cholinergic receptor muscarinic 1 (CHRM1) small molecule antagonists, cell-based qHTS assay (AID 1963588); also: nearly all actives have a fitted effect of over 40% in size
# In short: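 CHRM1-CHO calcium-flux assay, antagonist mode. Cells were seeded 18 h, dye-loaded 1 h at 37 C and given compound for 5 min at RT, then acetylcholine was added at 50nM. FDSS fluorescence was read 3 min; 15 concentrations, three runs.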
# [13] = target: Muscarinic acetylcholine receptor M1 (Homo sapiens) (UniProt P11229); assay: Cholinergic receptor muscarinic 1 (CHRM1) small molecule agonists, cell-based qHTS assay (AID 1963589); also: nearly all actives have a fitted effect of over 35% in size
# In short: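 Stable CHRM1-CHO cells (human receptor) were incubated 18 h, dye-loaded for 1 h at 37 C and exposed to test compounds for agonist activity, with calcium-dependent fluorescence followed kinetically.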
# [14] = cAMP Responsive Elements (CRE) small molecule agonists, cell-based qHTS assay (AID 1963590)
# In short: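 FRET-based beta-lactamase readout (LiveBLAzer B/G, 2 h RT) quantified CRE activation in HEK 293T CRE-bla cells after 3 h treatment with DMSO-dissolved compounds.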
# [15] = target: Beta-2 adrenergic receptor (Homo sapiens) (UniProt P07550); assay: Adrenergic beta2 receptor (ADRB2) small molecule antagonists, cell-based qHTS assay (AID 1963592); also: series mostly up to about 92 µM; nearly all actives have a fitted effect of over 50% in size
# In short: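 Cells (CHO, stable ADRB2 overexpression) incubated 18-20hr at 37C; compounds added from DMSO; agonist mix (1nM isoproterenol, 100uM IBMX, 25uM Ro-20-1724) added; 0.5hr RT; d2-cAMP and anti-cAMP-cryptate added; 1hr RT; 665/615 nm read.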
# [16] = target: D(2) dopamine receptor (Homo sapiens) (UniProt P14416); assay: Dopamine D2 receptor (DRD2) small molecule agonists, cell-based qHTS assay (AID 1963594); also: nearly all actives have a fitted effect of over 35% in size; also: potency is read from the fitted curve at half-maximal effect
# In short: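 HEK293 cells stably expressing DRD2 were cultured 24 h at 37 C, then given Ro20-1724 (0.1 mM final) and compounds for 10 min at room temperature. NKH477 (200nM) was then added for 30 min. cAMP was read by HTRF.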
# [17] = target: D(2) dopamine receptor (Homo sapiens) (UniProt P14416); assay: Dopamine D2 receptor (DRD2) small molecule antagonists, cell-based qHTS assay (AID 1963595; active = well fitted inhibition curve with a large enough effect in the signal ratio in the repeat runs, with a control signal flat; the % refers to the signal ratio; also: potency is read from the fitted curve at half-maximal effect)
# In short: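 Stable D2 receptor HEK293 line, 24 h after seeding. Compound preincubated 10 min, then quinpirole (12 nM) with forskolin analogue NKH477 (200 nM), 30 min, room temperature. Detection by time-resolved FRET of cAMP.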
# [18] = target: Beta-2 adrenergic receptor (Homo sapiens) (UniProt P07550); assay: Adrenergic beta2 receptor (ADRB2) small molecule agonists, cell-based qHTS assay (AID 1963593);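 also: CHO cells stably overexpressing human ADRB2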
# In short: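 CHO cells stably over-expressing ADRB2 were plated overnight at 37C, then dosed with compounds plus a stimulation mix containing 100uM IBMX and 25uM Ro-20-1724 for 0.5hr at room temperature. cAMP was measured by HTRF competition, 1hr.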
# [19] = p53 small molecule agonists, cell-based qHTS assay with rat liver microsomes: qHTS cell viability counter screen (AID 1963580); also: nearly all actives have a fitted effect of over 45% in size
# In short: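 In HCT-116 cells carrying a p53 response element-bla reporter, compounds were metabolically activated in situ by rat liver microsomes with NADPH over 16 h. Cell ATP content then served as the cytotoxicity measure.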
# [20] = cAMP Responsive Elements (CRE) small molecule antagonists, cell-based qHTS assay (AID 1963591; active = well fitted inhibition curve with a large enough effect in the signal ratio in the repeat runs, not every such curve was filed as active; the % refers to the signal ratio)
# In short: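 qHTS in CRE-bla HEK 293T cells: compound in DMSO, then 0.25 uM NKH477 (final), 3 h at 37 °C/5% CO2; beta-lactamase FRET read-out after 2 h substrate incubation.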
# Chain of Gonadotropin-releasing hormone receptor (Homo sapiens) (P30968 whole entry, looked up): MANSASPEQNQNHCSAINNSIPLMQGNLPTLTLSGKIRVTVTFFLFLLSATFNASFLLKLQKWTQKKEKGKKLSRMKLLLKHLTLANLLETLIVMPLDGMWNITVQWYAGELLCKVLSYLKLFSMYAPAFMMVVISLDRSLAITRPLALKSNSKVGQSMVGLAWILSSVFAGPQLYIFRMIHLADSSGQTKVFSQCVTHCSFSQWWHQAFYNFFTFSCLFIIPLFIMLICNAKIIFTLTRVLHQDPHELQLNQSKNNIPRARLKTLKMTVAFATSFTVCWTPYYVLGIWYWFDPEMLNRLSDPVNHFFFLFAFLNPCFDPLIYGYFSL
# Chain of D(2) dopamine receptor (Homo sapiens) (P14416 whole entry, looked up): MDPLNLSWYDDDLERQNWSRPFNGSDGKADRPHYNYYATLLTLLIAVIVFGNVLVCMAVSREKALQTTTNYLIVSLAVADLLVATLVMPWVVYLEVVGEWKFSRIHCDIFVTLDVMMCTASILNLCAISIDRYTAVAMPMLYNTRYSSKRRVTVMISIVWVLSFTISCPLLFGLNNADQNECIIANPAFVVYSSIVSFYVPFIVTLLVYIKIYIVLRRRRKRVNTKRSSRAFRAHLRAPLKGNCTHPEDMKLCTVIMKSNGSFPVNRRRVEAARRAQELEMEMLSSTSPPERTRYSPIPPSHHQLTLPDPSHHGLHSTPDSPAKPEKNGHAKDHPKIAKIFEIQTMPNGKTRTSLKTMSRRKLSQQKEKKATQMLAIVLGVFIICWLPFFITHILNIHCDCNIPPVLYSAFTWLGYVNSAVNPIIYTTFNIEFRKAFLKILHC
# Chain of KiSS-1 receptor (Homo sapiens) (Q969F8 whole entry, looked up): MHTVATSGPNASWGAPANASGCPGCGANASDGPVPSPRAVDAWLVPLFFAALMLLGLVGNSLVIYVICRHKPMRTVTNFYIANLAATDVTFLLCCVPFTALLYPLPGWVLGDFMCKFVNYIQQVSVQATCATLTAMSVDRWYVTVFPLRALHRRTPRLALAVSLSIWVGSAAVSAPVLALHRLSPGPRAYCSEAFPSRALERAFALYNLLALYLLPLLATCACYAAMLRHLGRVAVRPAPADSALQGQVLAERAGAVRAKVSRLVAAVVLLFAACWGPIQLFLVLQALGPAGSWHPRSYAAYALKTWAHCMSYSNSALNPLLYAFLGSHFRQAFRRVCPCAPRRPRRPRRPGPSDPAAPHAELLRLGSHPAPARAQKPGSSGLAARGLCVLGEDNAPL
# Chain of Muscarinic acetylcholine receptor M1 (Homo sapiens) (P11229 whole entry, looked up): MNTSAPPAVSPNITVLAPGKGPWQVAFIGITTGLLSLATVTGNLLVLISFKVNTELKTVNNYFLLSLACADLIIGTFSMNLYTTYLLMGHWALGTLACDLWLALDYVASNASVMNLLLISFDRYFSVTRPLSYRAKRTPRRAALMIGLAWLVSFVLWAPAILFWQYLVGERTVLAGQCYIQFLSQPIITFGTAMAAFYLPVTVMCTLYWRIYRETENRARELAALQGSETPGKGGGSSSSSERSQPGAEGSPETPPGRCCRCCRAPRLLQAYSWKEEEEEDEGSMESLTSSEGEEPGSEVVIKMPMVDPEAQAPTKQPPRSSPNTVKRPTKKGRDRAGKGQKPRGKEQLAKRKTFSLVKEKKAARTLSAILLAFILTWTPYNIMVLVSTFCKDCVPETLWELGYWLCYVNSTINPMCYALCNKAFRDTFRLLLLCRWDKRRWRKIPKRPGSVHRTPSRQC
# Chain of 5-hydroxytryptamine receptor 2A (Homo sapiens) (P28223 whole entry, looked up): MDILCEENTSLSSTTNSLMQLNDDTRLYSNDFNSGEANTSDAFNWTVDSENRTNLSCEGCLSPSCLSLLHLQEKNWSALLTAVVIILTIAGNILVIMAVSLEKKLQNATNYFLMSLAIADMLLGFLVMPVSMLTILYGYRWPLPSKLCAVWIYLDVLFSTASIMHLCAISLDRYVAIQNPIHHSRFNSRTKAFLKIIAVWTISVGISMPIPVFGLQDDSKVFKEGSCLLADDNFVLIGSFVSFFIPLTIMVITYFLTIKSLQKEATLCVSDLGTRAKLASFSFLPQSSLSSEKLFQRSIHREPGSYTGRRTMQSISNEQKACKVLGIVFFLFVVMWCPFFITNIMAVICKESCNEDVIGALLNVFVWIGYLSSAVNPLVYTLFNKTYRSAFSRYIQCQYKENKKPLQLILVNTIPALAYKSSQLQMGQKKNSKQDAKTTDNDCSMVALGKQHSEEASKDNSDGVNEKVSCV
# Chain of Beta-2 adrenergic receptor (Homo sapiens) (P07550 whole entry, looked up): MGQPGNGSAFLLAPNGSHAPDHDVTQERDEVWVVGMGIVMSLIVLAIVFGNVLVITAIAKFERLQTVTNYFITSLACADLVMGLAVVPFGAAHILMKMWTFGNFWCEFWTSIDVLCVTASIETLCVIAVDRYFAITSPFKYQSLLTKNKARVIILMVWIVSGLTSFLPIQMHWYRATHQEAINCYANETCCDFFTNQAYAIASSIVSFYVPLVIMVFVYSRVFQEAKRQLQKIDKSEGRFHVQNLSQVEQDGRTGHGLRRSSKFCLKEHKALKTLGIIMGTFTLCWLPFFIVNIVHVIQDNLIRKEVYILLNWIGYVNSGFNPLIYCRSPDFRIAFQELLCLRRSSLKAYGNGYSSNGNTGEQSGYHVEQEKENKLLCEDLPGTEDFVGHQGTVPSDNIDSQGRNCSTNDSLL
smiles,measurement,setting,value
OCCOCC#CCOCCO,Potency,[1],inactive
same,Potency,[2],inactive
same,Potency,[3],inactive
same,Potency,[4],inactive
same,Potency,[5],inactive
same,Potency,[6],inactive
same,Potency,[7],inactive
same,Potency,[8],inactive
same,Potency,[9],inactive
same,Potency,[10],inactive
same,Potency,[11],inactive
same,Potency,[12],inactive
same,Potency,[13],inactive
same,Potency,[14],inactive
same,Potency,[15],inactive
same,Potency,[16],inactive
same,Potency,[17],inactive
N#CCCCC(C#N)CCC#N (stereo unspecified),Potency,[1],inactive
same,Potency,[2],inactive
same,Potency,[3],inactive
same,Potency,[4],inactive
same,Potency,[5],inactive
same,Potency,[6],inactive
same,Potency,[7],inactive
same,Potency,[8],inactive
same,Potency,[9],inactive
same,Potency,[10],inactive
same,Potency,[11],inactive
same,Potency,[12],inactive
same,Potency,[13],inactive
same,Potency,[14],inactive
same,Potency,[15],inactive
same,Potency,[18],inactive
same,Potency,[17],inactive
NC(Cc1ccc(F)cc1)C(=O)O (stereo unspecified),"activity change, negative = cytotoxicity",[1],2.68% [at 8.39 µM] (inactive)
same,activity change,[2],"-0.388% [at 5.22 µM, stronger effect = higher value] (inactive)"
same,activation,[3],2.03% [at 6.97 µM] (inactive)
same,activation,[4],-0.478% [at 5.23 µM] (inactive)
same,activation,[5],4.13% [at 5.99 µM] (inactive)
same,activation,[6],1.09% [at 5.99 µM] (inactive)
same,"activity change, negative = cytotoxicity",[7],3.36% [at 5.99 µM] (inactive)
same,"activity change, negative = cytotoxicity",[19],9.8% [at 5.99 µM] (inactive)
same,"activity change, negative = cytotoxicity",[8],-3.36% [at 5.99 µM] (inactive)
same,"activity change, negative = inhibition",[20],-1.08% [at 8.39 µM] (inactive)
same,"activity change, negative = inhibition",[15],-3.88% [at 8.39 µM] (inactive)
same,activation,[18],-31.2% [at 8.39 µM] (inactive)
same,activation,[16],1.24% [at 8.39 µM] (inactive)
same,"activity change, negative = inhibition",[17],11.6% [at 8.38 µM] (inactive)
CN(C)CCCN1c2ccccc2CCc2ccc(Cl)cc21,Potency,[1],61.1 µM (active)
same,Potency,[2],inactive
same,Potency,[3],inactive
same,Potency,[4],inactive
same,Potency,[5],inactive
same,Potency,[6],inactive
same,Potency,[7],40.8 µM (active) and inactive
same,Potency,[19],inactive
same,Potency,[14],inactive
same,Potency,[20],inactive
same,Potency,[15],inactive
same,Potency,[18],inactive
same,Potency,[16],inactive
same,Potency,[17],61.1 µM (active) and 18.8 µM (active)
CC(C)(C)C1CCC(CC2=C(O)c3ccccc3C(=O)C2=O)CC1 (stereo unspecified),Potency,[1],29.8 µM (active)
same,Potency,[2],inactive
same,Potency,[3],inactive
same,Potency,[4],inactive
same,Potency,[5],inactive
same,Potency,[6],inactive
same,Potency,[7],inactive
same,Potency,[19],inactive
same,Potency,[8],inactive
same,Potency,[10],inactive
same,Potency,[12],inactive
same,Potency,[13],inactive
same,Potency,[20],inactive
same,Potency,[16],inactive
same,Potency,[17],inactive
O=S(c1cc(Cl)cc(Cl)c1O)c1cc(Cl)cc(Cl)c1O,Potency,[1],23.7 µM (active)
same,Potency,[2],inactive
same,Potency,[3],inactive
same,Potency,[4],inactive
same,Potency,[5],inactive
same,Potency,[6],inactive
same,Potency,[7],inactive
same,Potency,[19],inactive
same,Potency,[9],17.8 µM (active)
same,Potency,[11],inactive
same,Potency,[13],inactive
same,Potency,[20],inactive
same,Potency,[15],inactive
same,Potency,[17],inactive
CC(=O)c1c(C)c([N+](=O)[O-])c(C(C)(C)C)c([N+](=O)[O-])c1C,Potency,[1],inactive
same,Potency,[2],inactive
same,Potency,[3],inactive
same,Potency,[4],inactive
same,Potency,[5],inactive
same,Potency,[6],inactive
same,Potency,[7],inactive
same,Potency,[19],inactive
same,Potency,[9],inactive
same,Potency,[10],inactive
same,Potency,[11],inactive
same,Potency,[12],inactive
same,Potency,[13],inactive
same,Potency,[20],inactive
same,Potency,[15],inactive
same,Potency,[18],inactive
same,Potency,[16],inactive
same,Potency,[17],inactive
NC1=NCC2c3ccccc3Cc3ccccc3N12 (stereo unspecified),Potency,[1],inactive
same,Potency,[2],inactive
same,Potency,[3],inactive
same,Potency,[4],inactive
same,Potency,[5],inactive
same,Potency,[6],inactive
same,Potency,[7],inactive
same,Potency,[19],inactive
same,Potency,[9],inactive
same,Potency,[11],inactive
same,Potency,[12],inactive
same,Potency,[13],inactive
same,Potency,[14],inactive
same,Potency,[20],inactive
same,Potency,[15],inactive
same,Potency,[16],4.92 µM (active)
same,Potency,[17],inactive
